Each structure is given as a SMILES string.

Fibroblast growth factor 10 (Homo sapiens), sequence (O15520 whole entry, looked up): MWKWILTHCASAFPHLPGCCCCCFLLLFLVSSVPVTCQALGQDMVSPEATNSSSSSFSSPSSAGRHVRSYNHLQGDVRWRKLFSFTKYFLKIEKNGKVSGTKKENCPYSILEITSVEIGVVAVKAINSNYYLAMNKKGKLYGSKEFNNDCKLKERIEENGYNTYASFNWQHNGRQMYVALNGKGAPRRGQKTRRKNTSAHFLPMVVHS

The first assay has as its target Fibroblast growth factor 10 (Homo sapiens) (UniProt O15520). Nature of the assay: compounds binding fibroblast growth factor 10 – biochemical, small-molecule microarray, 635 nm fluorescence, primary screen (AID 1102). The settings on record: FGF10 binding, fluorescence 635 nm, higher = more signal.
With `CCOC(=O)[C@H](CC(C)C)NC(=O)CCC1CC(OC(=O)NCc2ccc3c(c2)OCO3)CC2(CCCC(COC(=O)NCc3ccccc3)O2)O1` (some centres not stated), the composite z-score was 0.713. `CC(C)C(=O)N[C@H]1CCCN1C(=O)C=Cc1ccccc1` had a composite z-score of 1.07. Molecule `COC(=O)[C@H](C)NC(=O)CCC1CC(OC(=O)NCc2cccc3ccccc23)CC2(CCCC(COC(=O)NCc3ccccc3)O2)O1` (some centres not stated) came in with a composite z-score of 0.625. `CCOC(=O)[C@H](CC(C)C)NC(=O)CCC1CC(OC(=O)NCCc2ccc(F)cc2)CC2(CCCC(COC(=O)NCc3cccc4ccccc34)O2)O1` (some centres not stated) returned a composite z-score of 0.176. Consider `COC(=O)CC=C[C@@H](C)[C@@H](C=NOC(C)CN1CCCCc2nc(C)c(C)cc21)OC` (some centres not stated), for which the composite z-score is -0.285. Regarding `CCN1C(=O)[C@H]2[C@H]3[C@H](O)[C@H](O)CC(=NOC[C@@H](O)COCc4ccco4)[C@H]3CC[C@H]2C1=O`, the composite z-score was -0.169. `COCCNC(=O)OCC1CCCC2(CC(OC(=O)NCc3cccc4ccccc34)CC(CCC(=O)N[C@@H](C)C(=O)OC)O2)O1` (some centres not stated) yielded a composite z-score of 1.06.

Molecule `CC(=O)OC[C@H]1O[C@@H](ON=C(C)CCN2CCCCc3nc(C)c(C)cc32)[C@H](OC(C)=O)[C@@H](OC(C)=O)[C@@H]1OC(C)=O` yielded a composite z-score of 1.23.

On to `O=C1C=C[C@@H](O)[C@@H]2[C@@H]3C(=O)N(c4cccc(Oc5ccccc5)c4)C(=O)[C@@H]3CC[C@@H]12`, for which the composite z-score amounted to 0.322. The same measure, in the same setting: the result for `CCOC(=O)[C@H](CC(C)C)NC(=O)CCC1CC(OC(=O)NCCc2ccc(F)cc2)CC2(CCCC(COC(=O)NCCOC)O2)O1` (some centres not stated) reads 1.15; that for `CCN1C(=O)[C@H]2[C@H]3[C@H](O)[C@H](O)CC(=NOC(C)CN4CCCc5nc(C)c(C)cc54)[C@@H]3CC[C@H]2C1=O` (some centres not stated), 0.784. As to `CC(C)=CCCC(C)=CCON=C1[C@H]2CCn3c(=O)n(-c4ccccc4)c(=O)n3[C@H]2[C@H](O)[C@@H]2O[C@H]12`, the composite z-score is 0.726. Molecule `O=C1C=C[C@@H](O)[C@@H]2[C@@H]3C(=O)N(Cc4ccccc4)C(=O)[C@@H]3CC[C@@H]12` showed a composite z-score of 0.659.

In the case of `CCCCOC(OCCCC)C(O)CSc1ccc2ccccc2c1` (configuration not stated), the composite z-score came out at 0.379. Consider `CC[C@@H](c1ccccc1)n1c(=O)n2n(c1=O)[C@H]1[C@H](O)[C@@H]3O[C@@H]3C(=NOCc3ccccc3)[C@H]1CC2`, for which the composite z-score is 0.487. `CC(CCN1CCCc2nc(C)c(C)cc21)=NOC[C@@H](C)[C@H](OCc1ccccc1)C(C)C`: the composite z-score was -0.569.

The test system of a further assay is glycogen synthase kinase-3 (GSK3A per assay name; protocol says GSK3B). Nature of the assay: compounds binding glycogen synthase kinase-3 – biochemical, small-molecule microarray, 635 nm fluorescence, GSK3A, primary screen (AID 1103). Note: the record names both GSK3A and GSK3B. The following applies: fluorescence 635 nm, higher = more signal.
With `CC(C)CN1CCc2nc(-c3ccccc3)c3c(c2C1)CO[C@@H](C)C3`, the composite z-score was determined as 1.16. In turn, `COCC#Cc1ccc([C@@H]2N[C@H](C(=O)O)CC[C@H]2C)cc1` returned a composite z-score of 0.223. As for `C[C@@H](c1ccccc1)N1C(=O)[C@H]2[C@H]3[C@H](O)[C@H](O)CC(=NOC[C@@H](O)COCc4ccco4)[C@H]3CC[C@H]2C1=O`, the composite z-score was 1.21. In turn, `CCOC(=O)[C@H](CC(C)C)NC(=O)CCC1CC(OC(=O)NCc2ccc3c(c2)OCO3)CC2(CCCC(COC(=O)NCCc3ccc(Cl)cc3)O2)O1` (some centres not stated) came in with a composite z-score of 0.293.

As for `C#CCCCON=C1C[C@@H](O)[C@@H](O)[C@@H]2[C@@H]3C(=O)N(C4CCCCC4)C(=O)[C@@H]3CC[C@@H]12`, the composite z-score is -0.0432. The same measure, in the same setting: then `CC(C)=CCCC(C)=CCON=C1C[C@@H](O)[C@@H](O)[C@@H]2[C@@H]3C(=O)N(c4cccc(Oc5ccccc5)c4)C(=O)[C@@H]3CC[C@H]12`, with 0.286; and `COc1ccc(O[C@H]2C=C[C@@H](C#Cc3ccccc3)O[C@@H]2CO)cc1`, with -0.139. On to `CCCNC(=O)OC[C@H]1O[C@H](CCON=C[C@@H](NS(=O)(=O)c2ccc(C)cc2)[C@H](C)C=CCC(=O)OC)C=C[C@@H]1Oc1ccc(OC)cc1`, for which the composite z-score was -0.54. Consider `COC(=O)[C@H](C)NC(=O)CCC1CC(OC(=O)NCc2cccc3ccccc23)CC2(CCCC(COC(=O)NCCCN3CCCC3=O)O2)O1` (some centres not stated), for which the composite z-score amounted to 1.17. `COC(=O)[C@H](C)NC(=O)CCC1CC(OC(=O)NCCc2ccc(F)cc2)CC2(CCCC(COC(=O)NCC3CCCCC3)O2)O1` (some centres not stated) came in with a composite z-score of 1.23.

As to `COC(=O)[C@H](C)NC(=O)CCC1CC(OC(=O)NCc2ccc3c(c2)OCO3)CC2(CCCC(COC(=O)NCCc3ccc(Cl)cc3)O2)O1` (some centres not stated), the composite z-score is 0.591.

Take `COc1ccc(COC(=O)NN=C2C[C@@H](O)[C@@H](O)[C@@H]3[C@@H]4C(=O)N([C@@H](C)c5ccccc5)C(=O)[C@@H]4CC[C@@H]23)cc1`: the composite z-score is -0.111. Still for that read-out and setting: the result for `COc1ccc(O[C@H]2C=C[C@@H](c3ccccc3)O[C@@H]2COC(=O)CCC(C)=NOC[C@@H](O)COCc2ccco2)cc1` reads -1.95.

`CCN1C(=O)[C@H]2[C@H]3[C@H](O)[C@H](O)CC(=NOCC(C)C)[C@H]3CC[C@H]2C1=O`: the composite z-score came out at 0.636.

Take `CC(=O)OC[C@H]1O[C@H](C#CCC2CCCCC2)C=C[C@@H]1OC(C)=O`: the composite z-score was determined as 0.719.

For the molecule `CCN1C(=O)[C@H]2[C@H]3[C@H](O)[C@H](O)CC(=NOC[C@@H](O)[C@H]4O[C@@H]5OC(C)(C)O[C@@H]5[C@H]4O)[C@@H]3CC[C@H]2C1=O`, the composite z-score was -0.246.

For `C[C@@H]1CC[C@@H](C(=O)O)N[C@H]1c1cccc(N2CCOCC2)c1`, the composite z-score stood at 0.74.

For `CCOC(=O)NN=C1C[C@@H](O)[C@@H](O)[C@@H]2[C@@H]3C(=O)N(c4ccc(F)cc4F)C(=O)[C@@H]3CC[C@H]12`, the composite z-score worked out at 0.544. `CCC1=NOC(CCC2CC(OC(=O)NCc3cccc4c3OCO4)CC3(CCCC(COC(=O)NCCc4ccc(Cl)cc4)O3)O2)C1` (configuration not stated): the composite z-score worked out at 0.173.

As to `CCOC(=O)CCN1C(=O)[C@H]2[C@H]3[C@H](O)[C@H](O)CC(=NO[C@@H]4O[C@H](CO)[C@@H](O)[C@H](O)[C@H]4O)[C@@H]3CC[C@H]2C1=O`, the composite z-score was determined as 1.26. Consider `CCOC(=O)[C@H](CC(C)C)NC(=O)CCC1CC(OC(=O)NCc2ccc3c(c2)OCO3)CC2(CCCC(COC(=O)NCc3ccccc3)O2)O1` (some centres not stated), for which the composite z-score turned out to be 0.486. `CC(C)C(=O)N[C@H]1CCCN1C(=O)C=Cc1ccccc1` had a composite z-score of 0.823. Molecule `COC(=O)[C@H](C)NC(=O)CCC1CC(OC(=O)NCc2cccc3ccccc23)CC2(CCCC(COC(=O)NCc3ccccc3)O2)O1` (some centres not stated) yielded a composite z-score of 1.04. In the case of `CCOC(=O)[C@H](CC(C)C)NC(=O)CCC1CC(OC(=O)NCCc2ccc(F)cc2)CC2(CCCC(COC(=O)NCc3cccc4ccccc34)O2)O1` (some centres not stated), the composite z-score came out at 0.121.

Molecule `COC(=O)CC=C[C@@H](C)[C@@H](C=NOC(C)CN1CCCCc2nc(C)c(C)cc21)OC` (some centres not stated) showed a composite z-score of 0.959. For the molecule `CCN1C(=O)[C@H]2[C@H]3[C@H](O)[C@H](O)CC(=NOC[C@@H](O)COCc4ccco4)[C@H]3CC[C@H]2C1=O`, the composite z-score turned out to be 0.797. Still for that read-out and setting: then `COCCNC(=O)OCC1CCCC2(CC(OC(=O)NCc3cccc4ccccc34)CC(CCC(=O)N[C@@H](C)C(=O)OC)O2)O1` (some centres not stated), with 1.22; and `CC(=O)OC[C@H]1O[C@@H](ON=C(C)CCN2CCCCc3nc(C)c(C)cc32)[C@H](OC(C)=O)[C@@H](OC(C)=O)[C@@H]1OC(C)=O`, with 1.19; and `O=C1C=C[C@@H](O)[C@@H]2[C@@H]3C(=O)N(c4cccc(Oc5ccccc5)c4)C(=O)[C@@H]3CC[C@@H]12`, with 0.499. Still for that read-out and setting: the result for `CCOC(=O)[C@H](CC(C)C)NC(=O)CCC1CC(OC(=O)NCCc2ccc(F)cc2)CC2(CCCC(COC(=O)NCCOC)O2)O1` (some centres not stated) reads 0.953; that for `CCN1C(=O)[C@H]2[C@H]3[C@H](O)[C@H](O)CC(=NOC(C)CN4CCCc5nc(C)c(C)cc54)[C@@H]3CC[C@H]2C1=O` (some centres not stated), 0.901. Still for that read-out and setting: the result for `CC(C)=CCCC(C)=CCON=C1[C@H]2CCn3c(=O)n(-c4ccccc4)c(=O)n3[C@H]2[C@H](O)[C@@H]2O[C@H]12` reads 1.26. `O=C1C=C[C@@H](O)[C@@H]2[C@@H]3C(=O)N(Cc4ccccc4)C(=O)[C@@H]3CC[C@@H]12` had a composite z-score of 0.653. Consider `CCCCOC(OCCCC)C(O)CSc1ccc2ccccc2c1` (configuration not stated), for which the composite z-score stood at 0.68. As to `CC[C@@H](c1ccccc1)n1c(=O)n2n(c1=O)[C@H]1[C@H](O)[C@@H]3O[C@@H]3C(=NOCc3ccccc3)[C@H]1CC2`, the composite z-score is -0.0586. Turning to `CC(CCN1CCCc2nc(C)c(C)cc21)=NOC[C@@H](C)[C@H](OCc1ccccc1)C(C)C`, the composite z-score is -0.715.
